This is an account of results in PubChem BioAssay (NCI).

Test systems include HCT-15 colon; HT29 colon; SNB-75 CNS; SNB-19 CNS; U251 CNS; PC-3 prostate; SK-MEL-5 melanoma; UACC-62 melanoma; LOX IMVI melanoma; SK-MEL-28 melanoma; SK-MEL-2 melanoma; EKVX NSCLC; UO-31 renal; TK-10 renal; ACHN renal; CAKI-1 renal; A498 renal; CCRF-CEM leukemia; MOLT-4 leukemia; SN12C renal.
Assay in all cases: NCI-60 one-dose screen, 48 h (100 = growth as untreated, 0 = no growth, -100 = all killed)
Holding throughout (conditions): 10 µM unless noted

This is part of a sample that, as a whole, favours compounds with a hit. Of some 83,000 tested, about 20% had one in any assay.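 Plates (96-well) were seeded with cells, treated with compound at one concentration, and incubated for 48 hours before percent growth was determined.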 Values without a mark were called inactive. Calls of active or inactive are those of the source. Rule for the calls: active = growth percent below 10; inactive = the rest.

On to `Cc1ccc(OCc2occc2C(=O)N2CCOCC2)cc1`, for which the growth in the assay with HCT-15 colon was 100%; with HT29 colon it was 108%; in the assay with SNB-75 CNS, 81.8%; in the assay on SNB-19 CNS, 99.8%; with U251 CNS, 103%; with PC-3 prostate, 107%. Moreover, the growth is 100% in the assay on SK-MEL-5 melanoma; 97.9% with UACC-62 melanoma; 108% in the assay on LOX IMVI melanoma; 110% in the assay on SK-MEL-28 melanoma; 107% in the assay on SK-MEL-2 melanoma; 96.5% in the assay on EKVX NSCLC. Besides, the growth with UO-31 renal was 90.9%; in the assay with TK-10 renal, 97.3%; in the assay on ACHN renal it was 111%; in the assay with CAKI-1 renal, 93.7%; in the assay with A498 renal, 98.1%; in the assay on CCRF-CEM leukemia, 94.5%. Also, in the assay with MOLT-4 leukemia, the growth was 109%.

Turning to `CN1CCN(c2ccc(Nc3nc(NCCNS(=O)(=O)c4ccc5ccccc5c4)c4sccc4n3)cc2)CC1`, the growth in the assay with HCT-15 colon was 7.96% (active); with HT29 colon, 8.55% (active); with SNB-75 CNS it was 78%; in the assay on SNB-19 CNS it was 90.6%; in the assay with U251 CNS, 13.4%; in the assay with PC-3 prostate, 76%. Moreover, the growth in the assay with SK-MEL-5 melanoma was 86.1%; in the assay with UACC-62 melanoma it was 66.5%; with LOX IMVI melanoma, -77.3% (active); with SK-MEL-28 melanoma it was 74.4%; with SK-MEL-2 melanoma it was 103%; with EKVX NSCLC, 86.2%. In addition, the growth in the assay on UO-31 renal is 68.9%; with TK-10 renal it was 127%; in the assay with ACHN renal, 86.8%; in the assay on CAKI-1 renal, 69.5%; in the assay with A498 renal, 86.9%; in the assay with CCRF-CEM leukemia, 41.9%. In the assay on MOLT-4 leukemia, the growth was 41.6%.

For the compound `O=C(CSc1nnc(-c2cccs2)n1-c1ccccc1)Nc1ccccc1`, the growth in the assay on HCT-15 colon is 80.3%; in the assay with HT29 colon, 91.1%; in the assay on SNB-75 CNS, -0.436% (active); with SNB-19 CNS, 54.1%; with U251 CNS, 84.3%; in the assay with PC-3 prostate, 83%. Moreover, the growth is 80.1% with SK-MEL-5 melanoma; 67.7% with UACC-62 melanoma; 71.9% in the assay with LOX IMVI melanoma; 76.9% with SK-MEL-28 melanoma; 108% in the assay on SK-MEL-2 melanoma; 76.7% in the assay with EKVX NSCLC. In addition, the growth is 64.4% in the assay on UO-31 renal; 105% with TK-10 renal; 59.6% in the assay with ACHN renal; 63.6% in the assay with CAKI-1 renal; 84.9% in the assay on A498 renal; 93.7% in the assay with CCRF-CEM leukemia. In addition, in the assay on MOLT-4 leukemia, the growth was 93.6%.

With `N#Cc1cnc2ccc(-c3cnc4n[nH]nc4c3)cc2c1N1CCc2cc(F)c(Cl)cc21`, the growth is 12.3% in the assay on HCT-15 colon; 28.1% with HT29 colon; -0.117% (active) in the assay on SNB-75 CNS; 16.4% with SNB-19 CNS; 21.1% in the assay with U251 CNS; 20.4% in the assay with PC-3 prostate. Further, the growth is -45% (active) with SK-MEL-5 melanoma; 2.13% (active) with UACC-62 melanoma; 10.1% in the assay with LOX IMVI melanoma; 13.4% with SK-MEL-28 melanoma; -22.6% (active) in the assay on SK-MEL-2 melanoma; 3.17% (active) in the assay with EKVX NSCLC. The growth with UO-31 renal is 2.18% (active); in the assay on TK-10 renal it was -11.4% (active); in the assay on ACHN renal, 13.6%; in the assay with CAKI-1 renal, 6.12% (active); in the assay on A498 renal it was -11.8% (active); in the assay with CCRF-CEM leukemia, 10.6%. Also, the growth in the assay with MOLT-4 leukemia is -1.31% (active).

For `CCCCN1C(=O)/C(=c2\sc3n(c2=O)C2C(NN=3)N(CC)C(=O)N2CC)c2cc(C)ccc21` (centres undefined), the growth with HCT-15 colon is 86.2%; with HT29 colon, 102%; in the assay on SNB-75 CNS it was 87.9%; with SNB-19 CNS it was 93.3%; in the assay with U251 CNS it was 98.3%; with PC-3 prostate, 95.8%. For the same compound, the growth with SK-MEL-5 melanoma is 92.8%; with UACC-62 melanoma, 71.6%; in the assay on LOX IMVI melanoma it was 78.8%; in the assay with SK-MEL-28 melanoma, 102%; in the assay on SK-MEL-2 melanoma it was 113%; in the assay with EKVX NSCLC it was 85.2%. In addition, the growth in the assay on UO-31 renal was 75%; in the assay on TK-10 renal it was 117%; in the assay on ACHN renal it was 95.1%; in the assay on CAKI-1 renal it was 58.1%; with A498 renal it was 96%; in the assay on CCRF-CEM leukemia it was 94.7%. In the assay on MOLT-4 leukemia, the growth was 91.8%.

With `O=C(Nc1cc(C(F)(F)F)cc(C(F)(F)F)c1)Nc1ccc2oc(=O)ccc2c1`, the growth with HCT-15 colon is 10.5%; in the assay with HT29 colon, 10.5%; in the assay on SNB-75 CNS, 15.1%; in the assay with SNB-19 CNS, 13.6%; in the assay on U251 CNS it was 14.6%; in the assay with PC-3 prostate, 3.96% (active). For the same compound, the growth was -90.6% (active) with SK-MEL-5 melanoma; 14% in the assay with UACC-62 melanoma; -43.1% (active) in the assay on LOX IMVI melanoma; 34.8% with SK-MEL-28 melanoma; -18.5% (active) with SK-MEL-2 melanoma; 9.09% (active) in the assay with EKVX NSCLC. Besides, the growth in the assay on SN12C renal was -7.21% (active); in the assay with UO-31 renal, 1.64% (active); with TK-10 renal, 16.1%; with ACHN renal, -3.53% (active); in the assay on CAKI-1 renal, 1.47% (active); in the assay on CCRF-CEM leukemia, 17.5%. Moreover, the growth with MOLT-4 leukemia was 19.7%.
